In all, about 290,000 compounds went through this assay and about 3,300 (1.1%) were called active. Rule as the data show it: active = binding response below about 67% or above about 130%; inconclusive = no clear call, values can overlap the other calls; inactive = in between. The full list was thinned out, with actives kept by preference.

The test concerns the target Mitogen-activated protein kinase kinase kinase 2 (Homo sapiens) (UniProt Q9Y2U5). Put plainly: wildtype MEKK2 PB1-MEK5 interaction, increase or decrease – biochemical, multiplex bead flow cytometry, Alexa488-MEK5, primary screen (AID 1531). To be noted: Alexa488-MEK5 binding to MEKK2 WT, at 10 µM, actives lie on both sides.
Turning to `O=[N+]([O-])c1ccc(N=Cc2c(O)ccc3ccccc23)cc1`, the binding response (% of control) is 95% (inactive).
Next, `COc1cc(NC(=O)CCS(=O)(=O)c2ccc3c(c2)oc(=O)n3C)cc(OC)c1`: 100% (inactive); `O=C(CC1SCCNC1=O)Nc1ccc(Cl)cc1` (centres undefined): 87% (inactive); `Cc1[nH]c(=O)c(C(=O)/C=C/c2ccccc2)c2c1CCCC2`: 101% (inactive).
For `COc1cccc(CN(C)CC(O)COC(c2ccccc2)c2ccccc2C)c1` (centres undefined) the value was 150% (active); for `CCCN1CCN(C(=O)CCCNC(=O)c2ccc(Cl)cc2)CC1`, 100% (inactive); for `COc1ccccc1C1=CC(=O)CCC1`, 98% (inactive).
Consider `CCOC(=O)c1cc(-c2nnc(-c3cc(OC)c(OC)c(OC)c3)o2)c(C)nc1C`, for which the binding response (% of control) was 104% (inactive).
Next, `COCCNC(=S)N/N=C/c1c(C)[nH]c2ccccc12`: 24% (active).
For `CSc1ccc(/C=N/N2CCN(Cc3ccccc3Cl)CC2)cc1` the value was 99% (inactive).
For `COc1ccc(CNC(=O)C(C)NCc2ccccc2Cl)cc1` (centres undefined) the value was 103% (inactive); for `CCOc1cc(C2C(C(=O)c3ccco3)=C(O)C(=O)N2Cc2ccccc2)ccc1O` (centres undefined), 93% (inactive).
Take `c1csc(-c2nc(-c3ccncc3)no2)c1`: the binding response (% of control) was 94% (inactive).
Next, `Cc1cc(C)c2nc(N(CCN(C)C)C(=O)/C=C/c3cccs3)sc2c1`: 165% (active); `S=C(Nc1cccnc1)Nc1ccccn1`: 99% (inactive); `CC1=C(N2CCN(c3ncccn3)CC2)CCC1=O`: 111% (inactive).
`O=C1CC2(CCCC2)Oc2ccc(Cl)cc21`: the binding response (% of control) was 109% (inactive).
Regarding `CCc1cccc(C)c1NC(=S)N(CCCN1CCN(C)CC1)Cc1cccs1`, the binding response (% of control) was 100% (inactive).
Next, `COc1ccc(N2CCN(C(=S)Nc3ccc(S(N)(=O)=O)cc3)CC2)cc1`: -9% (active); `Cc1cccc2sc(N(CCCN(C)C)C(=O)CCS(=O)(=O)c3ccccc3)nc12`: 119% (inactive).
Next, `Cc1cccc(C)c1NC(=O)N1CC(C)OC(C)C1` (centres undefined): 107% (inactive); `O=S(=O)(Cc1nnnn1-c1ccccc1)c1ccccc1`: 108% (inactive).
In the case of `Cc1ccc(C2CC(c3cccc(NS(C)(=O)=O)c3)=NN2S(C)(=O)=O)cc1` (centres undefined), the binding response (% of control) is 20% (active).
For `O=C1CCNCCN1[C@H](CO)Cc1ccccc1` the value was 110% (inactive); for `CCOc1ccc(N(CC(=O)NCCOc2ccccc2OC)S(=O)(=O)c2ccccc2)cc1`, 104% (inactive).
`COc1cc2c(cc1OC)C(c1ccccc1Br)NC(=O)C2` (centres undefined): the binding response (% of control) was 103% (inactive).
`CN=c1scc(-c2cc(OC)ccc2OC)n1/N=C/c1c(C)[nH]c2ccccc12`: the binding response (% of control) is 10% (active).
On to `O=C(CCN1CCc2ccccc2C(O)(c2ccccc2)C1)c1ccc2c(c1)OCCO2` (centres undefined), for which the binding response (% of control) is 103% (inactive).
Next, `COc1ccc2[nH]c3nc(SCC(=O)NC4CC4)nnc3c2c1`: 104% (inactive); `O=C(c1noc2c1CCCC2)N1CCc2ccccc2C1`: 97% (inactive); `COc1cccc(NC(=O)N2C3CCCC2CC(NC(C)=O)C3)c1` (centres undefined): 109% (inactive).
Next, `CCCc1nnc(SCC(=O)N2C(C)CCCC2C)n1CC` (centres undefined): 812% (active); `O=C(NCCc1ccccc1)C1CC1`: 103% (inactive).
For `CCOC(=O)c1c(-c2ccc(-c3ccccc3)cc2)csc1NC(=O)CCC(=O)O` the value was 97% (inactive); for `COc1cc(NC(=O)NCC2CCN(Cc3ccc(C)cc3)CC2)cc(OC)c1OC`, 113% (inactive).
Turning to `CCOC(=O)c1c(-c2ccccc2)oc2cc(Br)c(O)c(C=O)c12`, the binding response (% of control) was 94% (inactive).
Next, `O=C(NC1CCCC1)C1CCN(C(=O)Nc2cccc(Cl)c2)CC1`: 110% (inactive); `O=C(NCc1ccccc1Cl)c1csc2c1CCCCC2`: 93% (inactive).
Next, `Cc1cccc(C)c1NC(=O)C1(C)c2cccc[n+]2CC(=O)N1Cc1cccs1` (centres undefined): -5% (active); `CSc1ccccc1NC(=O)c1ccc2c(c1)CCN2S(C)(=O)=O`: 106% (inactive).
For `O=C(Nc1ccccc1[N+](=O)[O-])C1C(c2ccccc2)=C1c1ccccc1` the value was 97% (inactive).
In the case of `O=C(O)CSc1nnc(-c2ccc3c(c2)OCO3)n1-c1ccccc1`, the binding response (% of control) was 102% (inactive).
Next, `Cc1onc(-c2ccccc2Cl)c1C(=O)OCC(=O)c1ccccc1`: -2% [inhibitor] (active); `CCc1ccc(NC(=O)Nc2ccncc2)cc1`: 107% (inactive).
Next, `CCC(=O)c1ccc(OCC(=O)Nc2ccc3nc(C)sc3c2)cc1`: 87% (inactive).
Next, `C#CCOCCOCCOCCNc1nc(N2CCN(C(=O)[C@H](Cc3ccc(O)cc3)n3cc(C(N)CC(C)C)nn3)CC2)nc(N2CCN(C(=O)[C@H](CCC(=O)O)n3cc(C(N)[C@H](C)CC)nn3)CC2)n1` (some centres undefined): 106% (inactive); `O=C(/C=C/c1ccccc1Cl)Nc1ccc(S(=O)(=O)Nc2ncccn2)cc1`: 92% (inactive).
Take `CC1CCC(NC(=O)c2ccc(N3CCCC3=O)cc2)CC1` (centres undefined): the binding response (% of control) was 105% (inactive).
For `CCN1CCN(c2ccc(S(=O)(=O)N3CCCCC3)cc2NC(=O)Cc2c(Cl)cccc2Cl)CC1` the value was 150% (active); for `C=CCOc1cccc(C2C(C(=O)c3ccc(C)o3)=C(O)C(=O)N2CCCn2ccnc2)c1` (centres undefined), 98% (inactive).
Next, `COc1ccccc1OCC(O)CN1CCOCC1` (centres undefined): 109% (inactive).
For `O=C(COc1cc2oc(=O)c3c(c2cc1Cl)CCC3)NCCCN1CCOCC1`, the binding response (% of control) was 100% (inactive).
Next, `S=C(NCc1ccc(Cl)cc1)NC12CC3CC(CC(C3)C1)C2`: 160% (active).
For the compound `CCC(C)C(=O)Nc1ccccc1N1CCN(c2ccc(F)cc2)CC1` (centres undefined), the binding response (% of control) is 101% (inactive).
Next, `C#CCOCCOCCOCCNc1nc(N2CCN(C(=O)C(Cc3ccc(O)cc3)n3cc(C(N)CC(C)C)nn3)CC2)nc(N2CCN(C(=O)C(Cc3ccc(O)cc3)n3cc(C(N)C(C)CC)nn3)CC2)n1` (centres undefined): 147% (active); `CCOc1ccc(C(=O)COC(=O)c2ccc(-n3cnnn3)cc2)cc1`: 99% (inactive); `Cc1c(CCO)sc[n+]1CC(=O)OC12CC3CC(CC(C3)C1)C2`: 97% (inactive).
Next, `COC(=O)C1=C[C@@H](C(=O)OC)[C@@H]2C3=C(C(=O)[C@]2(C)NC(=O)c2ccccc2)[C@H](C)n2c(=O)n(C)c(=O)n2[C@@H]3C1`: 102% (inactive).
With `CN1/C(=C\C(=O)c2cccnc2Cl)C(C)(C)c2ccccc21`, the binding response (% of control) was 95% (inactive).
`COc1ccc(C#Cc2c(-c3ccc(OC)cc3)oc3ccc(-c4ccc5c(c4)OCO5)cc23)cc1`: the binding response (% of control) is 96% (inactive).
For `COc1ccc(NC(=O)NCCN2CCN(c3ccc(C)cc3)CC2)c(Cl)c1` the value was 113% (inactive); for `COc1ccc(CCn2c(NN=C3CCCC3)nc3c2c(=O)[nH]c(=O)n3C)cc1`, 39% [inhibitor] (active).
Consider `O=C(c1ccco1)N1CCN(c2cccc(Cl)c2)CC1`, for which the binding response (% of control) was -2% [inhibitor] (active).
Next, `COc1ccccc1CC(=O)NCCc1c[nH]c2ccccc12`: 101% (inactive); `COc1ccc(C2=NN(C(=O)c3ccccc3C(=O)O)C(c3ccccc3O)C2)cc1` (centres undefined): 100% (inactive); `CC(C(=O)c1ccc(-c2ccccc2)cc1)[n+]1cccc(Br)c1` (centres undefined): 123% (inactive).
For `O=C(NCCCN1CCCCCC1)c1ccc(N2CCCC2=O)cc1` the value was 193% (active); for `O=C(O)c1ccccc1-c1ccccc1C(=O)NCCc1ccccc1`, 100% (inactive).
As for `COC(C[C@@H](O)C[C@@H](O)[C@H](C)OCc1ccccc1)OC`, the binding response (% of control) is 97% (inactive).
As for `O=C(O)CSc1c2c(nc3cc(C(=O)Nc4cccc(C(F)(F)F)c4)ccc13)CCCC2`, the binding response (% of control) is 105% (inactive).
Regarding `O=S(=O)(NCC1CC1)c1ccc(F)c(Cl)c1`, the binding response (% of control) was 97% (inactive).
For `COC(=O)CN1C(=O)C(C)(C)Oc2ccc(C(=O)Nc3cccc(OC)c3)cc21` the value was 108% (inactive); for `O=C(Nc1cccc(-c2cscn2)c1)C1CCN(Cc2ccsc2)CC1`, 112% (inactive); for `O=C(NCCCN1CCCCCC1)C1CC(=O)N(C2CCCC2)C1` (centres undefined), 162% (active).
As to `CCC(C)(C)NC(=O)C1c2ccccc2Oc2ccccc21`, the binding response (% of control) is 97% (inactive).
For `O=C(NCCN1CCOCC1)c1ccc(/C=C2\Sc3ccccc3N(Cc3ccc(F)cc3)C2=O)cc1` the value was 128% (inactive).
For `CCOC(=O)C1CCN(c2ccc(C(=O)O)cc2[N+](=O)[O-])CC1`, the binding response (% of control) was 101% (inactive).
For `COc1ccc(CNC(=O)C2CCN(S(=O)(=O)c3ccc(SC)cc3)CC2)cc1` the value was 105% (inactive); for `O=C(NCc1ccccc1)C1=C[C@@H](c2ccccc2)C[C@@H](OCCCCO)O1`, 101% (inactive); for `CN(CC1CCCO1)S(=O)(=O)c1ccc(C(=O)Nc2ccc(F)cc2)cc1` (centres undefined), 98% (inactive).
For `Cc1cc(C)c(NC(=O)C[N+](C)(C)CC(O)COc2cccc3ccccc23)c(C)c1` (centres undefined) the value was 149% (active); for `CCOc1ccc(/C=C2\SC(=S)N(NC(=O)c3ccncc3)C2=O)cc1OC`, 95% (inactive); for `COc1ccc(C2CC(=O)Nc3cc(C)c(C)cc32)c(OC)c1OC` (centres undefined), -2% [inhibitor] (active).
In the case of `COc1ccc(S(=O)(=O)N2CCOCC2)cc1C(=O)NC1CCCCC1`, the binding response (% of control) is 104% (inactive).
Next, `CCCC1=Nc2cc(C(=O)NCc3ccco3)ccc2Sc2ccccc21`: 98% (inactive); `COCC(C)NC(=O)COc1nncc2ccccc12` (centres undefined): 40% [inhibitor] (active); `Cc1cc(-c2ccc(C)c(S(=O)(=O)NCCCN(Cc3ccccc3)C(C)C)c2)on1`: 108% (inactive).
For `CCC1=NN2C(=N)/C(=C/c3cc(C)n(-c4ccccc4)c3C)C(=O)N=C2S1` the value was 98% (inactive); for `Cn1c(SCc2nc3ccccc3s2)nnc1-c1ccc2c(c1)OCO2`, 30% [inhibitor] (active).
As to `CCCNC(=O)c1ccc(Cl)c(Cl)c1`, the binding response (% of control) was 101% (inactive).
For `COc1ccc(C=Nc2cccc3ncccc23)cc1` the value was 81% (inactive); for `CC(=O)N(C)c1ccc(NC(=O)C(F)(F)F)cc1`, -2% [inhibitor] (active); for `COc1ccccc1N1CCN(c2nc(C)cc(=O)[nH]2)CC1`, 107% (inactive).
Next, `Cc1ccc(C)c(NS(=O)(=O)c2c(C)[nH]c(C)c2C(=O)N2CCCCC2)c1`: 103% (inactive).

The values above are taken from PubChem BioAssay AID1531 (NMMLSC, 2009).
